In PubChem BioAssay (Tox21) one finds Potency data, which are given here for 40 molecules.

The structures appear in SMILES notation. Inconclusive results are not listed. Entries that show only a call come without a potency. The source made the active and inactive calls. Calls come from the whole dose curve.

The experiment in a line: qHTS assay to identify small molecule antagonists of the estrogen receptor alpha (ER-alpha) signaling pathway using the BG1 cell line (AID 743080).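 Note: BG1 cells stimulated with 17beta-estradiol alongside compound; nearly all actives have a fitted effect of over 25% in size.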 The note with it: BG1Luc4E2 ERE-luciferase antagonist mode, luminescence; series mostly up to 70.3 µM. From the text: National Center for Advancing Translational Sciences [NCATS]
NIH Chemical Genomics Center [NCGC]
U.S. Environmental Protection Agency [EPA]
National Institutes of Environmental Health Sciences [NIEHS]
National Toxicology Program [NTP]
U.S. Food and Drug Administration [FDA]
Estrogen receptor (ER), a nuclear hormone receptor, plays an important role in development, metabolic homeostasis and reproduction. Endocrine disrupting chemicals (EDCs) and their interactions with steroid hormone receptors like ER causes disruption of normal endocrine function. Therefore, it is important to understand the effect of environmental chemicals on the ER signaling pathway. To identify ER antagonists, BG1-Luc-4E2 cell line (provided by Dr. Michael Denison from University of California) has been used to screen the Tox21 10K compound library. BG1Luc4E2 cell line endogenously expresses full-length ER-alpha and is stably transfected with a plasmid containing four estrogen responsive elements (ERE) upstream of a luciferase reporter gene.
Tox21 Assay Protocol Summary:
BG1-Luc-4E2 cells were cultured in phenol red free assay medium containing 10% charcoal stripped FBS for 5 days before the assay was performed. The cells were dispensed at 4,000 cells/4 uL of assay medium per well into white wall/solid-bottom 1536-well plates using a Multidrop Combi (ThermoFisher Scientific, Waltham, MA) dispenser. The assay plates were incubated at a 37C and 5% CO2 for 24 h, and then 23 nL of compounds dissolved in DMSO, positive controls or DMSO only was transferred to the assay plate using a Pintool station (Kalypsys, San Diego, CA), followed by addition of 1 uL of 17beta-estradiol in assay medium using a Flying Reagent Dispenser (Aurora Discovery, San Diego, CA). After the plates were incubated at 37 C and 5% CO2 for 21.5 h, 1 uL of CellTiter-Fluor reagent (Promega, Madison, WI) of measuring cytotoxicity was added using Flying Reagent Dispenser (FRD) to each well. The assay plates were incubated at 37 C and 5% CO2 for additional 30 min and the fluorescence intensity was quantified by a ViewLux plate reader (PerkinElmer, Shelton, CT). For measuring luciferase reporter gene activity, 4 uL of ONE-Glo reagent (Promega) was added to each plate using an FRD and luminescence was quantified by a ViewLux plate reader after 30 min incubation at room temperature.
For orientation: Quantitative high-throughput screening tests each substance at several concentrations.
Consider `CCN(CC)c1cccc(O)c1`, for which the Potency result is “inactive”. Consider `CC1CCCC(=O)C1=O` (stereo not given), for which the Potency result was “inactive”. With `CC1=C2[C@@H]([C@H](C)CC[C@H]2/C=C(\C)C(=O)O)[C@H](O)C1`, the Potency result was “inactive”. The entry for `COC(=O)c1sccc1S(N)(=O)=O` is “inactive”. As for `CNc1c2c(nn1C)CCCC2`, the entry is “inactive”. The entry for `CCCc1nc2c(C)cc(-c3nc4ccccc4n3C)cc2n1Cc1ccc(-c2ccccc2C(=O)O)cc1` is “inactive”; for `COc1ccc(CCN(C)CCCN2CCc3cc(OC)c(OC)cc3CC2=O)cc1OC` it is “inactive”. On to `C=C(C)C(=O)OCCC(F)(F)C(F)(F)C(F)(F)C(F)(F)C(F)(F)C(F)(F)F`, for which the Potency entry was “inactive”. As for `O=[N+]([O-])c1ccc2ncccc2c1`, the Potency entry is “inactive”. For `c1ccc2sc(SSc3nc4ccccc4s3)nc2c1`, the Potency result was “inactive”. The entry for `ClC1=C(Cl)C1(Cl)Cl` is “inactive”. As for `COc1cc(C(C)=O)ccc1OCCCN1CCC(c2noc3cc(F)ccc23)CC1`, the entry is “inactive”. As for `SCCc1cnccn1`, the entry is “inactive”; as for `CC(C)C1CCC(C(=O)N[C@H](Cc2ccccc2)C(=O)O)CC1` (stereo not given in full), “inactive”; as for `COC(OC)OC`, “inactive”. For `CC1=CC[C@@H]2C[C@H]1C2(C)C`, the Potency result was “inactive”. The entry for `O=S(=O)(Cl)c1c(Cl)cccc1Cl` is “inactive”; for `CCOCCC(=O)OCC` it is “inactive”. The entry for `CCCCCCCCCCCCCCCC(=O)OCC` is “inactive”; for `COc1ccc(C2C(=O)c3ccccc3C2=O)cc1` it is “inactive”.

Turning to `CCC(CO)(CO)CO`, the Potency entry is “inactive”. As for `BrC(Br)C(Br)Br`, the entry is “inactive”; as for `CC(CCc1ccc(O)cc1)NCCc1ccc(O)c(O)c1` (stereo not given), “inactive”. As for `CN1C(CSCC(F)(F)F)Nc2cc(Cl)c(S(N)(=O)=O)cc2S1(=O)=O` (stereo not given), the entry is “inactive”; as for `FC(F)(F)C(F)(F)C(F)(F)C(F)(F)CCI`, “inactive”; as for `CC1CCc2nccnc21` (stereo not given), “inactive”. In the case of `Cc1ccc(S(=O)(=O)NC(=O)NC2CCCCC2)cc1`, the Potency result was “inactive”. For the molecule `O=C1[C@@H]2[C@H]3CC[C@H](C3)[C@@H]2C(=O)N1CCCCN1CCN(c2ncccn2)CC1`, the Potency entry is “inactive”.

Turning to `CC(C)C(O)C(C)(C)CO` (stereo not given), the Potency result is “inactive”. As for `C=CCOC(=O)COCCC(C)C`, the entry is “inactive”; as for `CC(C)(O)CCc1ccccc1`, “inactive”. The entry for `O=C(c1ccccc1)C1CCC1` is “inactive”. The entry for `Nc1cccc2c(N)cccc12` is “inactive”. For the molecule `Cc1ccc(N(CC2=NCCN2)c2cccc(O)c2)cc1`, the Potency entry is “inactive”. As for `O=C(O)c1cccc(C[C@@H]2COc3ccc(OCc4nc5cc(F)ccc5s4)cc3[C@@H]2O)c1`, the entry is “inactive”; as for `CC12CC3CC(C)(C1)CC(N)(C3)C2`, “inactive”; as for `CCCCCCC(O)CCOC(C)=O` (stereo not given), “inactive”. In the case of `CCSC(=O)N(CC)CC`, the Potency result is “inactive”. Consider `C=CC(=O)NC(C)C`, for which the Potency result is “inactive”.

`CCCCCCCCCCCSCC(=O)O`: the Potency entry is “inactive”.
